Data on 40 compounds can be found in PubChem BioAssay (EPA / NIEHS).

Usually AC50 stands for the concentration giving half of the maximal activity seen.

Activity calls are given as the source filed them. The calls were made as follows: active = hit-call score of the fitted dose curve at least 0.9, where 1 is the maximum; inactive = score below 0.9.

A short description of this assay: BSK_3C_Proliferation: Cell Proliferation Assessment in the BioMAP Diversity Plus: 3C Assay (AID 2283006).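 As to AC50: potency may reflect either rise or fall in cell number versus DMSO.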 The settings on record: primary human endothelial cells (HUVEC). As to the method: BSK_3C is a cell-based, multiplexed-readout assay that uses umbilical vein endothelium, a human vascular primary cell, with measurements taken at 24 hours after chemical dosing in a 96-well plate.BSK_3C_Proliferation is an assay component measured in the BSK_3C assay. It measures 0.1% sulforhodamine related to cell proliferation using Sulforhodamine staining technology.Data from the assay component BSK_3C_Proliferation was analyzed into 1 assay endpoint. This assay endpoint, BSK_3C_Proliferation, was analyzed with bidirectional fitting relative to DMSO as the negative control and baseline of activity. Using a type of viability reporter, measures of total protein for gain or loss-of-signal activity can be used to understand the viability at the cellular-level. Furthermore, this assay endpoint can be referred to as a secondary readout, because this assay has produced multiple assay endpoints where this one serves a viability function. To generalize the intended target to other relatable targets, this assay endpoint is annotated to the cell cycle intended target family, where the subfamily is proliferation.
The levels of cell surface (or secreted, indicated by the prefix "s") biomarker endpoints were measured by ELISA. Overt cytotoxicity to cells in confluent adherent cultures (all systems other than the BT system) was assessed by measuring total protein levels using sulforhodamine B (SRB) staining in parallel cultures at the time of biomarker measurements, indicated as SRB endpoints. For proliferation assays for adherent cell types, individual cell types are cultured at sub-confluence and relative cell numbers quantified by SRB staining at time points optimized for each system (48 h: 3C and CASM3C systems; 72 h: BT and HDF3CGF systems; 96 h: SAg system). SRB was performed by staining cells with 0.1% SRB after fixation with 10% TCA and reading wells at 560 nm.Viability and proliferation of PBMC (T cells) was quantified by Alamar Blue reduction for the SAg and BT systems. For PBMC viability (referred to as PBMC Cytotoxicity within the assay endpoint names), cells were plated (75,000/well in a 96-well plate) and then chemical samples added for 1 h before addition of activators, SEB and TSST-1 (20 ng/mL final concentration each). Cells were incubated for 90 h. Then, Alamar Blue (20 uL/well) (Invitrogen, Cat DAL1100) was added for 6 h, and the plates were read with a fluorescence microplate reader at 546/580 nm (excitation/emission). For PBMC proliferation, cells were plated and activated as above but incubated for only 16 h prior to addition of Alamar Blue. Plates were read after 6 h.
On to `Nc1cc([N+](=O)[O-])ccc1O`, for which the outcome was inactive.

For the compound `BrC1CCC(Br)C(Br)CCC(Br)C(Br)CCC1Br` (stereo not given), the AC50 is 4.72 µM (active).

`CC(C)c1ccc(C(C)C)cc1`: the AC50 is 33.8 µM (active).

Take `Cc1cc(C2(c3cc(C)c(O)cc3C)OS(=O)(=O)c3ccccc32)c(C)cc1O`: the result was inactive.

Consider `O=P(c1ccccc1)(c1ccccc1)c1ccccc1`, for which the outcome was inactive.

For `C=C[Si](OCC)(OCC)OCC`, the outcome was inactive.

`O=C1OC2(c3cc(Br)c(O)c(Br)c3Oc3c2cc(Br)c(O)c3Br)c2c(Cl)c(Cl)c(Cl)c(Cl)c21`: the AC50 is 8.03 µM (active).

Take `N#Cc1ccc(CC(=NNC(=O)Nc2ccc(OC(F)(F)F)cc2)c2cccc(C(F)(F)F)c2)cc1`: the outcome was inactive.

As for `CN(CCOc1ccc(CC2SC(=O)NC2=O)cc1)c1ccccn1` (stereo not given), the AC50 is 7.9 µM (active).

Turning to `OC[C@H]1O[C@H](O[C@]2(CCl)O[C@H](CCl)[C@@H](O)[C@@H]2O)[C@H](O)[C@@H](O)[C@H]1Cl`, the outcome was inactive.

For the compound `Cc1ccc2n[nH]nc2c1`, the outcome was inactive.

`C[C@H]1C[C@@H]2[C@H]([C@@H](O)C[C@@]3(C)[C@H]2CC[C@]3(O)C(=O)CO)[C@@]2(C)C=CC(=O)C=C12`: the outcome was inactive.

For `CC1COc2ccccc2N1C(=O)C(Cl)Cl` (stereo not given), the AC50 was 5.24 µM (active).

As for `CCCCCCCCC=O`, the result was inactive.

Regarding `O=C(O)C[C@H](O)C[C@H](O)/C=C/c1c(C2CC2)nc2ccccc2c1-c1ccc(F)cc1`, the AC50 was 1.95 µM (active).

Consider `CCc1c(C)cc(N)c(CC)c1N`, for which the result was inactive.

In the case of `O=C1CCCCCCCCCCCCCCO1`, the half-maximal activity concentration (AC50) was 20 µM (active).

For the compound `c1ccc2c(c1)c1cccc3ccc4cccc2c4c31`, the outcome was inactive.

Turning to `OC1OC[C@@H](O)[C@H](O)[C@H]1O` (stereo not given in full), the result was inactive.

As to `NCCNCCN`, the outcome was inactive.

Turning to `O=C(O)c1cn(-c2ccc(F)cc2)c2cc(N3CCNCC3)c(F)cc2c1=O`, the result was inactive.

Take `Cc1ccc(O)c(C(C)(C)C)c1`: the AC50 is 15.1 µM (active).

`O=C=NC1CCC(CC2CCC(N=C=O)CC2)CC1` (stereo not given): the AC50 was 23.2 µM (active).

For `CC(=O)Nc1ccccc1O`, the outcome was inactive.

`c1ccc2sc(SN(C3CCCCC3)C3CCCCC3)nc2c1`: the AC50 is 8.86 µM (active).

Turning to `CC(=O)O[C@]1(C(C)=O)CC[C@H]2[C@@H]3C[C@H](C)C4=CC(=O)CC[C@]4(C)[C@H]3CC[C@@]21C`, the result was inactive.

Take `O=C(O)c1ccc([N+](=O)[O-])cc1`: the result was inactive.

With `CC(=O)/C=C/C1=C(C)CCCC1(C)C`, the outcome was inactive.

With `CCCCC/C=C/C=C/C=O`, the AC50 is 20 µM (active).

`CCCCC(CC)COCCC#N` (stereo not given): the AC50 was 20 µM (active).

As for `CNC[C@H](O)c1cccc(O)c1`, the outcome was inactive.

Regarding `CC(C)(COC(=O)c1ccccc1)COC(=O)c1ccccc1`, the AC50 is 22.2 µM (active).

For the compound `O=[N+]([O-])c1cc(C(F)(F)F)ccc1Cl`, the outcome was inactive.

As to `C=C(C)C(=O)O[C@H]1C[C@@H]2CC[C@@]1(C)C2(C)C`, the AC50 is 8.38 µM (active).

As for `CC[Si](OC(C)=O)(OC(C)=O)OC(C)=O`, the result was inactive.

As to `CCCCCCCCCC=O`, the outcome was inactive.

Consider `COc1cc(C=O)ccc1OC(=O)C(C)C`, for which the outcome was inactive.

`Cc1ccc(Nc2ccc(O)c3c2C(=O)c2ccccc2C3=O)cc1`: the outcome was inactive.

As to `CCCCCCCCCCCCCCCCCC(=O)OCC(CC)CCCC` (stereo not given), the outcome was inactive.

As for `COC(=O)c1ccc(C)cc1`, the outcome was inactive.
